Experimental data: PubChem BioAssay AID686971 (National Center for Advancing Translational Sciences (NCATS), 2013)
The campaign covered roughly 360,000 compounds. About 7,500 (2.1%) were called active. Inconclusive results (about 8%) are left out. For the sample, actives were picked, then their nearest neighbours and some compounds at random. Unmarked numbers belong to inactive results. The call rests on the fitted dose curve; in most records, active means well fitted cell-killing curve with a large enough effect; inconclusive means small, poorly fitted or top-dose-only effect, or effect the other way, or another doubt; inactive means no such curve, though single readings can be large or run the other way.

assay: qHTS for induction of synthetic lethality in tumor cells producing 2HG: qHTS for the HT-1080-IDH1KD cell line; conditions: HT-1080 IDH1 knockdown viability, ATP luminescence, 48 h; series mostly up to 46.1 µM; activity, negative = toxicity: at the top concentration;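 on activity, negative = toxicity: 0% = DMSO wells and -100% = cell-free medium wells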
Procedure, shortened: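 Luminescent ATP read-out (CellTiter-Glo, 10 min at room temperature) after 48 h compound exposure at 37 °C gave viability of IDH1-knockdown HT-1080 cells. Activity was normalised to DMSO and cell-free wells, then fitted as concentration-response curves.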
Potency means the concentration at half of the fitted maximal effect.

Row | SMILES | activity, negative = toxicity [%] | Potency
1 | COc1ccc(-c2csc(Nc3ccc(O)cc3)n2)cc1 | – | 6.51 µM (active)
2 | COc1ccc(-n2cc(CN(C)Cc3n[nH]c(=O)[nH]3)c(-c3cccc(F)c3)n2)cc1 | -14 | –
3 | COC(=O)c1ccc(NC(=O)Nc2ccc(C)cc2)cc1 | 4.54 | –
4 | COc1ccc(C(C(O)C(=O)c2c[nH]c3ccccc23)N2CCN(c3ccccc3)CC2)cc1 (stereo not given) | -16.4 | –
5 | CC[n+]1cc(C)ccc1/C=C/c1ccc(N(C)C)cc1 | – | 7.31 µM (active)
6 | CCCc1ccc(S(=O)(=O)N2CCN(C(=O)c3cc(C)on3)CC2)cc1 | -0.945 | –
7 | O=C(CO/N=C/c1ccccc1O)NNC(=O)c1ccccc1Cl | -23.8 | –
8 | COc1ccc(NC(=O)C(Br)C(C)C)cc1 (stereo not given) | -0.582 | –
9 | O=C(COC(=O)c1ccc([N+](=O)[O-])cc1Cl)NC(=O)c1ccccc1 | 9.43 | –
10 | O=C(CSc1ccc(Cl)cc1)NC1CC1 | 1.1 | –
11 | CC(C)c1ccccc1OCC(O)CN(CC(O)COc1cccc2ccccc12)C(C)C (stereo not given) | – | 25.9 µM (active)
12 | COc1cccc(-c2nnc(NC(=O)c3ccc(S(=O)(=O)N(CC(C)C)CC(C)C)cc3)o2)c1 | – | 2.59 µM (active)
13 | CCCCCc1c(-c2ccc(OC)c(OC)c2)ncn1CCc1ccccc1OC | – | 10.3 µM (active)
14 | NS(=O)(=O)c1ccc(CNC(=O)c2cc(S(=O)(=O)N3CCOCC3)ccc2N2CCCC2)cc1 | -0.265 | –
15 | CCCCN(CCCC)CCC(O)c1cc2c(Cl)cc(Cl)cc2c2cc(C(F)(F)F)ccc12 (stereo not given) | – | 20.6 µM (active)
16 | CC1(C)OC(=O)C2=C(C[C@@H](C3CCCC3)O[C@@H]2c2ccc(Cl)cc2)O1 | 8.76 | –
17 | CCc1ccc(C2C(C#N)=C(N)Oc3n[nH]c(CC(=O)OC)c32)cc1 (stereo not given) | 9.47 | –
18 | CCOC(=O)c1c(C)[nH]c(C)c1C(=O)COC(=O)/C=C/c1cccc([N+](=O)[O-])c1 | -1.39 | –
19 | COc1ccc(-c2nn(-c3ccccc3)cc2CN2CCCO2)c(F)c1 | -0.913 | –
20 | COc1cc(C(=O)Nn2c(CC(C)C)nc3ccccc3c2=O)cc(OC)c1OC | -10.6 | –
21 | CCCCCc1c(-c2cccc(Br)c2)ncn1CCc1ccccc1OC | – | 18.4 µM (active)
22 | O=C(NOCc1ccccc1)c1cccc([N+](=O)[O-])c1 | 16.1 | –
23 | COc1ccc(CCC(=O)c2ccc(OC)cc2)cc1 | 5.62 | –
24 | O=S1(=O)CC(N2CCN(Cc3ccccc3F)CC2)CN1Cc1cn(Cc2ccccc2)nn1 (stereo not given) | 5.91 | –

Row | SMILES | activity, negative = toxicity [%] | Potency
25 | COCCNC(=O)C1C(=O)Nc2ccccc2C(=O)N1c1ccc2c(c1)OCCO2 (stereo not given) | 21.6 | –
26 | Cc1nc2nc(CSc3nc4ccccc4s3)cc(=O)n2[nH]1 | -0.0889 | –
27 | CCOC(=O)c1cc(-c2sc(NC(=O)c3ccccc3)nc2C)n(CCO)n1 | -19.1 | –
28 | COc1ccc(S(=O)(=O)NCCCc2ccccc2)cc1 | 12.5 | –
29 | Oc1ccc(N2CCN(C(=S)NCc3ccccc3)CC2)cc1 | – | 16.4 µM (active)
30 | CC(C)(C)C(=O)Cn1c(NCCO)nc2ccccc21 | 2.2 | –
31 | CCOC(=O)c1c(NC(=S)SC)sc(C(=O)N2CCc3ccccc3C2)c1C | -7.65 | –
32 | CC1=CC(C)(C)NC(=S)N1NC(=O)c1ccccc1Cl | 6 | –
33 | Cc1ccc(-c2nc3ccc(Cl)cn3c2Cc2ccccc2)cc1 | 14.3 | –
34 | Cc1noc(C)c1S(=O)(=O)N(C)C[C@H]1OCCCC[C@@H](C)Oc2ccc(NC(=O)CCCN(C)C)cc2C(=O)N([C@H](C)CO)C[C@@H]1C | 9.14 | –
35 | COc1cccc(/C=C2\C=C(c3ccc(C)cc3)OC2=O)c1OC(C)=O | -10.6 | –
36 | Cc1ccc(-c2csc(-c3c[nH]c4ccccc34)n2)cc1 | -7.85 | –
37 | O=C(C(=O)N1CCN(c2ccccc2)CC1)c1ccc2c(c1)OCO2 | 11 | –
38 | COc1cccc(/C=C/c2ccc3ccccc3n2)c1OC(C)=O | – | 11.6 µM (active)
39 | Cc1ccc(SCC(=O)N2CCN(c3ccc(F)cc3)CC2)cc1 | 17.4 | –
40 | CCOC(=O)COc1nc(C)cc(C(F)(F)F)c1C#N | 23.4 | –
41 | CCOc1cc(C=NNC(=O)CCCC(=O)NN=Cc2ccc(O)c(OCC)c2)ccc1O | 12.7 | –
42 | CCOC(=O)C1CCCN(C(=O)c2ccc(C)c(F)c2)CC1 (stereo not given) | 1.99 | –
43 | COc1cccc(OCC(=O)NCCS(=O)(=O)N2CCN(c3ccccc3)CC2)c1 | 10.8 | –
44 | Cc1cc(C)nc(Nc2n[nH]c(-c3ccccc3N)n2)n1 | – | 32.6 µM (active)
45 | CN(c1ccccc1)S(=O)(=O)c1ccc(C(=O)NCc2cccnc2)cc1 | -0.678 | –
46 | CCOc1ccc(S(=O)(=O)NCCC(=O)NNC(=O)c2ccc(F)cc2)cc1 | 2.21 | –
47 | COc1ccc(/C=C(\C#N)c2c[nH]c3ccccc23)cc1 | – | 0.731 µM (active)
48 | CCCCC[C@H](C)N1C[C@@H](COCc2ccccc2)Oc2cc(N3CC[C@@H](N(C)C)C3)ccc2S1(=O)=O | – | 18.4 µM (active)

Row | SMILES | activity, negative = toxicity [%] | Potency
49 | COc1ccc(-c2nnc(NC(=O)CS(=O)(=O)c3ccc(Cl)cc3)o2)c(OC)c1 | 9.75 | –
50 | COc1ccc(NC(=O)CCCNC(=O)Cn2cnc3sc4c(c3c2=O)CCCC4)cc1OC | 11.8 | –
51 | Cc1ccc(NC(=O)c2ccco2)cc1 | 10.6 | –
52 | CCN1C(=O)[C@@H]2[C@@H]3CN(S(=O)(=O)c4ccccc4C)[C@@H](c4ccc(Cl)cc4)[C@@H]3C(=O)C[C@@H]2C1=O | 4.33 | –
53 | CC1(C)CN(CCc2ccccc2)C(=O)[C@H]1CC(=O)Nc1ccc(Br)cc1 | 8.18 | –
54 | O=C1/C(=C\c2ccc([N+](=O)[O-])cc2)CS(=O)(=O)C/C1=C/c1ccc([N+](=O)[O-])cc1 | – | 3.66 µM (active)
55 | Cc1cc(C)n2c(Nc3c(C)cccc3C)c(CCc3ccccc3)nc2n1 | -3.88 | –
56 | CCCCCc1c(C)nc(N2CCN(Cc3ccc4c(c3)OCO4)CC2)[nH]c1=O | 22.7 | –
57 | Nc1nc(SCC(=O)NCCN2CCOCC2)nc2sc3c(c12)CCC3 | -0.575 | –
58 | O=C1c2cccnc2C(=O)N1Cc1cccs1 | 16 | –
59 | O=C(NNC(=O)C1CCCC1)c1ccc(F)cc1 | 14 | –
60 | COc1ccc(-c2nnc(SC(C)C(=O)NC3CC3)o2)cc1 (stereo not given) | -2.36 | –
61 | CC(C)(C)c1ccc(C(=O)NCCn2c(N)c(C#N)c3nc4ccccc4nc32)cc1 | – | 16.4 µM (active)
62 | CC1(C(=O)NCc2ccc3c(c2)OCO3)CCN1C(=O)Cc1cccs1 (stereo not given) | 27.3 | –
63 | C=CCn1c(CC(=O)Nc2cccc(OC)c2)nnc1SCC(=O)NC1CCCCC1 | -3.5 | –
64 | OCCN1CCN(c2ncnc3c2ncn3[C@H]2CN(Cc3ccco3)C[C@@H](CO)O2)CC1 | 20.7 | –
65 | CC(=N\NC(=O)c1cc(Br)ccc1O)/C(=N/O)C(=O)Nc1ccccc1 | – | 16.4 µM (active)
66 | O[C@H]1CN(Cc2cccs2)[C@@H](c2ccc(Cl)cc2)C[C@@H]1n1cc(C2CC2)nn1 | 4.5 | –
67 | Cc1ccc(Cc2c(-c3ccccc3)nc3ccc(Cl)cn23)cc1 | -1.66 | –
68 | Cc1nnc(NC(=O)CCCOc2ccccc2)s1 | 6.19 | –
69 | Cc1ccccc1S(=O)(=O)NC(=O)C1(C)CCN1C(=O)C1(c2ccccc2)CCCC1 (stereo not given) | 0.534 | –
70 | Cc1ccc(-c2nc3c(C)cc(Br)cn3c2Cc2ccccc2)cc1 | 2.06 | –
71 | CCCCn1nnnc1C1(C)CCC(=O)N1Cc1ccc(OC)c(OC)c1 (stereo not given) | 13.4 | –
72 | Cc1cc(OCC(=O)Nc2nccs2)c2c(C)c(C)c(=O)oc2c1 | 1.11 | –

Row | SMILES | activity, negative = toxicity [%] | Potency
73 | COc1ccc(NC(=O)CN2C(=O)NC(C)(c3ccccc3)C2=O)cn1 (stereo not given) | 1.25 | –
74 | Cc1cc(C(=O)OCC(=O)NCc2ccco2)c(C)n1-c1ccccc1 | – | 3.66 µM (active)
75 | Nc1cccc(-c2cncc(N3CCN(Cc4ccccn4)CC3)n2)c1 | 7.1 | –
76 | O=C(COc1ccc(Cl)cc1Cl)N/N=C/c1ccccn1 | -20 | –
77 | CC(C)/C=N/NC(=O)c1cc(Br)ccc1O | 4.46 | –
78 | O=C(NCc1cccnc1)c1cc(C2CCCN(C(=O)C3CCCCC3)C2)on1 (stereo not given) | 0.399 | –
79 | CC(Sc1ccc(S(=O)(=O)N2CCN(C)CC2)cn1)C(=O)NC1CCCC(C)C1C (stereo not given) | -7.37 | –
80 | c1ccc(CNCc2ccc(CNCc3ccccc3)cc2)cc1 | – | inactive
81 | COc1cccc(-n2c(SCC(=O)NC3CCS(=O)(=O)C3)nc3ccccc3c2=O)c1 (stereo not given) | 0.884 | –
82 | Cc1ccccc1NC(=O)NCC1CCN(Cc2cccc(Cl)c2)CC1 | -1.74 | –
83 | COc1cccc(NC(=O)C2(C)CCN2Cc2ccccc2Cl)c1 (stereo not given) | 0 | –
84 | O=C(NCCC1CCCCN1S(=O)(=O)c1cccs1)C(=O)Nc1ccc(F)cc1F (stereo not given) | – | 14.6 µM (active)
85 | Cc1ccc(C(O)c2ncc(-c3ccccc3F)[nH]2)cc1F (stereo not given) | -8.27 | –
86 | Cc1c(CN2CCC(CO)(CCOc3ccccc3)CC2)[nH]c2ccc(Cl)cc12 | – | 23.1 µM (active)
87 | CC1(C(=O)Nc2ccc3c(c2)OCCO3)CN(S(C)(=O)=O)CC(=O)N1Cc1cccc(F)c1 (stereo not given) | 23 | –
88 | COc1ccc(CNc2ncnc3ccccc23)cc1 | -4.12 | –
89 | CC1(C(=O)Nc2ccc3c(c2)OCCO3)CCN1C(=O)Cc1cc(F)ccc1F (stereo not given) | 3.34 | –
90 | CN(Cc1ccc(C(F)(F)F)cc1)C(=O)[C@H]1O[C@@H](n2cnc3c(N)ncnc32)[C@H](O)[C@@H]1O | 9.93 | –
91 | COC(=O)C1=C(Nc2ccc(OC)cc2)C=C(C)C(C(=O)OC)C1c1ccc(C)cc1 (stereo not given) | -3.99 | –
92 | C[C@H](CO)N1C[C@H](C)[C@@H](CN(C)C(=O)C2CCCCC2)OCc2cnnn2CCCC1=O | 3.05 | –
93 | Cc1noc(C)c1NC(=O)N(C)C[C@@H]1Oc2cc(Br)ccc2S(=O)(=O)N([C@@H](C)CO)C[C@H]1C | 0.461 | –
94 | Cc1ccc(Oc2cnn(-c3ccccc3)c(=O)c2Br)cc1 | -18.1 | –
95 | COc1ccccc1-n1nnnc1SCC(=O)NC(=O)Cc1ccccc1 | 0.816 | –
